Compound activity as filed in PubChem BioAssay.
An excerpt weighted towards active compounds, which were near 3.7% of everything screened.
MLL AF4-AF9 inh: inhibitors of AF4 peptide binding to AF9, primary screen, biochemical, AlphaScreen, biotin-AF4 peptide, FLAG-AF9, single point; Protein AF-9 (Homo sapiens), P42568; inhibition, % at 10 µM; 350,000 compounds, 0.47% hits;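 active means every replicate reaching a set inhibition limit, whatever the replicate mean, cut at about 25% in these data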;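 further: 0% = plate neutral control median and 100% = total signal loss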
Target sequence (P42568 whole entry, looked up): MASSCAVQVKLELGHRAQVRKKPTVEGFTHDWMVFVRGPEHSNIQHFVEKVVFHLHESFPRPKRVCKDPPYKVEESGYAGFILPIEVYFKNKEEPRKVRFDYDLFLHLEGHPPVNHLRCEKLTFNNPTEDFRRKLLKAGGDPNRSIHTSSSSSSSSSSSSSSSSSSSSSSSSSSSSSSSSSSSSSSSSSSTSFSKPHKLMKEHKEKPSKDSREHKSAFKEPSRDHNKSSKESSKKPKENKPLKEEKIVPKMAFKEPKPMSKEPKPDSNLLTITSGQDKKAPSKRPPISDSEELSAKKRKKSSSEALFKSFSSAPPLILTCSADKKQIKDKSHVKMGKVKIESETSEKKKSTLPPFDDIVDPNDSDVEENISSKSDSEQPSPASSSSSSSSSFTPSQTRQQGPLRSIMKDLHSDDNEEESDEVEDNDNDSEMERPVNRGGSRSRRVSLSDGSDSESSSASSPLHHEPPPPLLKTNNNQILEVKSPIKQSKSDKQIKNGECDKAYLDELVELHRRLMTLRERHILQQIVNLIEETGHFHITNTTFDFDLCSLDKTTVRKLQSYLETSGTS
rRNA inh HTS: reduced GFP signal of wild-type E. coli, primary screen, bacterial rRNA inhibitor project, GFP/RFP fluorescence, OD600, single point; E. coli WT GFP vs humanized-ribosome RFP mutants, 24 h; stronger effect = lower value; DMSO median 0, no signal -100; GFP signal change (wild-type ribosome), % (no concentration beside the values); 350,000 compounds, 1.6% hits; AID 720706, 2013;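 active means significant combined selectivity score with lowered wild-type GFP, culture density cut under 30%, mutant RFP and density less affected; inactive means any of these conditions unmet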
esBAF inh: Bmi1 luciferase reporter increase in mESCs, primary screen, esBAF inhibitor project, mouse ES cells, Bmi1 luciferase knock-in, single point | 24 h; 100% = twice the neutral-well signal | reporter increase, % at 12.5 µM | 350,000 compounds, 2% hits | AID 602393, 2012; in the data active means activation above about 40%;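 further: 0% = median of the plate's neutral control wells and 100% = double that signal; a rise in the Bmi1 reporter signal indicates esBAF inhibition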
Wnt act: Wnt/beta-catenin pathway activators, primary screen, cell-based, plate reader, single point | Wnt/beta-catenin reporter cell assay, activator | activation, % at 9.35 µM | 300,000 compounds, 1.2% hits | AID 743398, 2014; in the data active means activation above about 30%, passing the limit was not always enough;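 further: 0% = neutral control wells and 100% = positive control wells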
MITF TRPM1 HTS: activators of MITF-driven TRPM1 promoter reporter, primary screen, cell-based, SK-MEL-5, luciferase, single point; 300,000 compounds, 0.75% hits; SK-MEL-5 TRPM1-promoter luciferase, 24 h; % of positive control, neutral wells = 0; activation, % at 12.5 µM;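 active means mean activation of at least 80% with every replicate also reaching 80%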;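 further: 0% = neutral control wells and 100% = parthenolide positive control wells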
Active calls of the source: *.

`COC(=O)c1cc2ccccc2c(-c2c(O)ccc3ccccc23)c1O` gave MITF TRPM1 HTS -12.
Screening COc1ccccc1OCCNC(=O)CNC(=O)c1ccc(Cl)c(Cl)c1 returned MLL AF4-AF9 inh -1, rRNA inh HTS -18, Wnt act -7 and MITF TRPM1 HTS -19.
`O=C(COc1ccccc1[N+](=O)[O-])NCc1cccnc1` gave Wnt act -6 and MITF TRPM1 HTS -12.
Screening COC(=O)c1ccc(NC(=O)c2ccc3nccnc3c2)cc1 returned MLL AF4-AF9 inh -2, rRNA inh HTS 5, esBAF inh 14, Wnt act 7 and MITF TRPM1 HTS 12.
`CC1(C)CC(N2CCCC2)=CC(=[N+]2CCCCCC2)C1` gave MLL AF4-AF9 inh 2, rRNA inh HTS -21*, Wnt act -10 and MITF TRPM1 HTS -49.
O=C(c1ccco1)N1CCN(C(=S)Nc2ccc(Br)cc2Cl)CC1 was read as MLL AF4-AF9 inh -3, rRNA inh HTS -44*, esBAF inh -2, Wnt act -3 and MITF TRPM1 HTS -14.
`CC(C)c1cccc(C(C)C)c1NC(=S)Nc1cccc(Cl)c1` gave MLL AF4-AF9 inh 1, rRNA inh HTS -26*, esBAF inh 7, Wnt act 1 and MITF TRPM1 HTS -6.
Cc1cccc(NCc2nc3ccccc3n2Cc2ccccc2)c1 was read as esBAF inh 20 and Wnt act 21.
Screening O=C(C[N+]1(CC#Cc2ccccc2)CCOCC1)c1ccccc1 returned MLL AF4-AF9 inh 1, rRNA inh HTS -5, Wnt act -1 and MITF TRPM1 HTS -14.
For O=C(OC1CCc2ccccc2C1=O)c1ccccc1O (configuration not stated) the results were esBAF inh 46* and Wnt act 3.
Screening COc1ccc(C(=O)Nc2ccc3oc(Cc4ccc(Cl)cc4)nc3c2)cc1OC returned MLL AF4-AF9 inh 9, rRNA inh HTS -14*, esBAF inh 0, Wnt act -1 and MITF TRPM1 HTS -9.
Cc1ccc(-n2nnc(-c3nccn3C)n2)cc1 was read as MLL AF4-AF9 inh -1, rRNA inh HTS 5, esBAF inh -58, Wnt act 6 and MITF TRPM1 HTS -2.
`COc1ccc(C(=O)n2cnc3ccccc32)cc1Br` gave MLL AF4-AF9 inh -2, rRNA inh HTS 1, esBAF inh 9, Wnt act 0 and MITF TRPM1 HTS -10.
Screening Cc1ccc(Nc2ncccc2C(=O)O)cc1C returned MLL AF4-AF9 inh 3, rRNA inh HTS 6, esBAF inh 49*, Wnt act 6 and MITF TRPM1 HTS 1.
For CCNC(=O)c1cccc(S(=O)(=O)N2CCCCCC2)c1 the results were MLL AF4-AF9 inh 4, rRNA inh HTS 7, Wnt act -1 and MITF TRPM1 HTS 7.
Screening COc1ccc2c3c(n(C)c2c1)[C@@H](CO)N(C(C)=O)CC31CN(Cc2ccc(Cl)cc2)C1 returned MLL AF4-AF9 inh 7 and rRNA inh HTS -14.
`Cn1c(CSCc2ccc(Cl)cc2)n[nH]c1=S` gave MLL AF4-AF9 inh -5, rRNA inh HTS -23*, esBAF inh -3, Wnt act 0 and MITF TRPM1 HTS 7.
`COc1ccc(NC(=O)Nc2cccc3c2O[C@@H](CN(C)S(=O)(=O)c2ccc(Cl)cc2)[C@@H](C)CN([C@@H](C)CO)C3=O)cc1` gave MLL AF4-AF9 inh -3, rRNA inh HTS -4 and esBAF inh 13.
CNC(=S)N1N=C(c2cccs2)CC1c1ccc(OC)cc1 (configuration not stated) was read as MLL AF4-AF9 inh 13, rRNA inh HTS -21*, esBAF inh -2, Wnt act -2 and MITF TRPM1 HTS -9.
`N#Cc1ccc(C(=O)OCc2cccc(S(=O)(=O)N3CCOCC3)c2)cc1` gave MLL AF4-AF9 inh 0, rRNA inh HTS -2, Wnt act -2 and MITF TRPM1 HTS -10.
Screening c1ccc(-c2csc(N3CCN(c4ccccn4)CC3)n2)cc1 returned rRNA inh HTS -19, esBAF inh 61*, Wnt act inconclusive and MITF TRPM1 HTS 59.
Cc1cc(C)n(-c2nc(-c3ccccc3)cs2)n1 was read as MITF TRPM1 HTS 46.
O=C(NC1CCCCC1)C(=O)c1c[nH]c2ccccc12 was read as MLL AF4-AF9 inh -10, rRNA inh HTS 7, esBAF inh 45*, Wnt act inconclusive and MITF TRPM1 HTS 66.
O=[N+]([O-])c1ccccc1CNC(Cc1ccccc1)c1ccccc1 (configuration not stated) was read as MLL AF4-AF9 inh 0, rRNA inh HTS -30*, esBAF inh 1, Wnt act -2 and MITF TRPM1 HTS -4.
`CCn1cnc2c(Nc3cc(F)cc(F)c3)nc(C#N)nc21` gave MLL AF4-AF9 inh -5, rRNA inh HTS 8, esBAF inh 57*, Wnt act 26 and MITF TRPM1 HTS 70.
Screening C/C(=N\NC(=O)c1ccc2c(c1)OCO2)c1ccc(C(=O)O)s1 returned MLL AF4-AF9 inh -5, rRNA inh HTS 0, Wnt act 0 and MITF TRPM1 HTS 0.
For CCOCCCn1c(=N)c(S(=O)(=O)c2ccccc2)cc2c(=O)n3cc(C)ccc3nc21 the results were MLL AF4-AF9 inh 26*, rRNA inh HTS 2, esBAF inh -2, Wnt act -4 and MITF TRPM1 HTS 13.
Screening CC(C)(C)c1ccc(/C=C/C(=O)N2CCCCC2)cc1 returned MLL AF4-AF9 inh 5, esBAF inh 47*, Wnt act 33* and MITF TRPM1 HTS 101*.
`O=C(Nc1ccccc1F)c1ccc2snnc2c1` gave MLL AF4-AF9 inh -15, rRNA inh HTS -2, esBAF inh 26, Wnt act 5 and MITF TRPM1 HTS 44.
O=C(/C=C/c1ccc2c(c1)OCO2)Nc1nncs1 was read as MLL AF4-AF9 inh -5, rRNA inh HTS 9 and Wnt act 61*.
For C#CCOc1c(Cl)cc(/C=N/NC(N)=S)cc1OCC the results were MLL AF4-AF9 inh -5, rRNA inh HTS -22, Wnt act 0 and MITF TRPM1 HTS 0.
`Cc1cc(CNC(=O)c2cc(Br)ccc2Cl)nn1C` gave esBAF inh -14 and MITF TRPM1 HTS -7.
Screening COc1ccc(-c2noc(CSc3nnc(CCc4ccccc4)n3-c3ccccc3)n2)cc1OC returned MLL AF4-AF9 inh 6, rRNA inh HTS -15, esBAF inh 7, Wnt act -5 and MITF TRPM1 HTS 2.
`CC(=O)Nc1ccc(SCc2ncc(-c3ccccc3)o2)cc1` gave MLL AF4-AF9 inh 5, rRNA inh HTS -14, esBAF inh 55*, Wnt act 9 and MITF TRPM1 HTS 76.
